# Screens: PubChem, National Center for Advancing Translational Sciences (NCATS)
# Tau fil binding = tau filament binding | Potency, µM (doses to about 57.1 µM), for the others: at the highest dose activity change, negative = inhibition | hit rate 2% among 71,000 | recombinant tau filaments, thioflavin S fluorescence, 15 h; filaments grown with octadecylsulfate alongside compound | P10636;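 note: actives lower thioflavin S fluorescence by blocking filaments or displacing dye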
#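 Recombinant tau protein (human, 1 uM final) plus 30 uM ODS in HEPES pH 7.4 with NaCl, DTT and thioflavine S. Compound present from the start; fluorescence at 510 nm after 15 h, 37 C.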
# ERK AVP inh = blocks ERK signaling stimulated by vasopressin. HEK293-V1b, vasopressin-stimulated pERK AlphaScreen. AID 995. Potency, µM (highest dose often 57.5 µM), inactives show top-dose activity, negative = inhibition, hits mostly inhibitors. hit rate 0.99% among 72,000; note: nearly all actives have a fitted effect of over 55% in size
#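 Phosphorylated ERK1/2 detected via AlphaScreen bead proximity in lysates of V1b-expressing HEK293 cells given 25 nM vasopressin for 5 min after 30 min compound exposure (37 °C). AC50 from Hill equation; basal DMSO 0%, vasopressin 100%.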
# Hsp90 Hop PPI = changes Hsp90-Hop TPR2A binding signal, up or down | AlphaScreen TPR2A-His6 binding biotin-Hsp90 C-terminal peptide | Potency, µM (series often up to 57 µM), without a hit: top-dose activity change, negative = inhibition | hit rate 0.44% among 71,000; active = well fitted curve in either direction with a large enough effect; inconclusive = small, poorly fitted or top-dose-only effect, or another doubt
# 15-hLO inh = inhibitors of human 15-lipoxygenase (ALOX15); P16050; purified 15hLO-1, xylenol orange hydroperoxide absorbance; Potency, µM (highest dose often 57.1 µM), for the others: at the highest dose activity change, negative = inhibition, most hits filed as inhibitors; hit rate 1.4% among 74,000; note: nearly all actives have a fitted effect of over 55% in size
#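 Readout: Fe(III)-xylenol orange absorbance, 573-to-405 nm ratio as reaction progress. Enzyme 40 nM purified human 15hLO-1, substrate 50 uM arachidonic acid, 6 min RT after 15 min compound preincubation; Hepes pH 7.5 buffer with Triton X-100.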
# Luciferase inh = firefly luciferase inhibition. purified firefly luciferase, luminescence, 8 min. Potency, µM (titrated, usually from 57.1 µM), without a hit: at the top dose activity change, negative = inhibition, most hits filed as inhibitors. hit rate 2.2% among 72,000; note: nearly all actives have a fitted effect of over 40% in size
# Target sequence (P08659 whole entry, looked up): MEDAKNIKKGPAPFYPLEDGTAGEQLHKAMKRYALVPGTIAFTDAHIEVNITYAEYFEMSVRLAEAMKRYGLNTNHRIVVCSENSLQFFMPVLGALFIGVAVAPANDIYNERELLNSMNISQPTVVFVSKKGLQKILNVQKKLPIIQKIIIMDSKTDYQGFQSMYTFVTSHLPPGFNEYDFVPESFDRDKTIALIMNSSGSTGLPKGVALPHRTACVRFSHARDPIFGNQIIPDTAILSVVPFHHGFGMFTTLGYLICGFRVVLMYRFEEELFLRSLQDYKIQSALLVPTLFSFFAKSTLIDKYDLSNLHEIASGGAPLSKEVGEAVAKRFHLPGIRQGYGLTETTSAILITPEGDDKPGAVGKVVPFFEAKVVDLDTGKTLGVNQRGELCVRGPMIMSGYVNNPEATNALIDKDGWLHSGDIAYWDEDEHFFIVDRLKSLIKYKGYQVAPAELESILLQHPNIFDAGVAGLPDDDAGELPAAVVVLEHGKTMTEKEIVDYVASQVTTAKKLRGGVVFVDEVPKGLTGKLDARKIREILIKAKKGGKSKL
#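 Substrate buffer containing 10 uM ATP (pH 7.2 imidazole, Mg2+, KCl, detergent, BSA) is dispensed, compound pinned in, then luciferase/luciferin detector mix added. After 8 min at ambient temperature, light output is measured.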
# PK Bst = modulators of Bacillus stearothermophilus pyruvate kinase | purified pyruvate kinase, luminescence ATP production; ribose 5-phosphate activator present at AC10 | Potency, µM | hit rate 1.2% among 51,000; in the data active = potency below about 11 µM; inconclusive = mostly about 12 µM to 25 µM;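 the screen sought inhibitors and activators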;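 note: scaled between full activation by ribose 5 phosphate and full inhibition by luteolin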
# Active calls of the source: *; i = inactive; ? = inconclusive; . = no result given; [ ] = remark or other dose. Shown are actives, neighbours in structure and some others; about 6.1% of the full set was active somewhere. Unless noted, calls come from the whole dose curve; as a rule, active = well fitted curve in the direction sought with a large enough effect; inconclusive = small, poorly fitted or top-dose-only effect, or another doubt; inactive = no such curve, though single readings can be large; an effect the other way counts as inactive or inconclusive. Unless noted, % is set by controls: 0 for no effect and ±100 for the full control effect; potency is the fitted concentration of half-maximal effect.
SMILES,Tau fil binding,ERK AVP inh,Hsp90 Hop PPI,15-hLO inh,Luciferase inh,PK Bst
CCCCCC(=O)Cc1cc(O)cc(O)c1C(=O)Oc1cc(CC(=O)CCCCC)c(C(=O)O)c(OC)c1,.,22%,.,1%,.,.
Cc1csc(NC(=O)c2sc3nc(-c4cccs4)ccc3c2N)n1,228%,-1%,?,?,20µM*,7.4*
CC(=O)NC(Cc1c[nH]c2ccccc12)C(=O)OCC(=O)Nc1ccc2c(c1)OCO2 (stereo not given),-8%,-17%,-7%,-9%,1%,>57
COc1ccc2c(c1OC)C(Cc1ccccc1)N1CCc3cc4c(cc3C1=C2)OCO4 (stereo not given),.,6.3µM*,.,?,.,.
CCn1cnc2cc(NCc3nc4ccccc4n3C)ccc21,7%,-30%,-17%,27%,13µM*,.
Cc1cc(C(=O)COC(=O)CN(C)S(=O)(=O)c2ccc(Cl)cc2)c(C)n1CC1CCCO1 (stereo not given),-4%,-9%,-11%,15%,-13%,>57
CN(C)CCCc1c2ccccc2nc2ccc(Cl)cc12,-12%[11.4 µM],9%[11.5 µM],1%[11 µM],4%[11.4 µM],2%[11.4 µM],.
O=C(Nc1ccc(-c2nc3cccnc3s2)cc1)c1ccc(Br)o1,i,.,-5%,-1%,-7%,.
COc1ccc(Cn2c3nc4ccccc4nc3c3c(=O)n(Cc4ccco4)c(C)nc32)cc1,?,-12%,-5%,-28%,1%,>57
C1CCN(CC[C@@H]2CCCCN2)CC1,1%[11.4 µM],-8%[11.5 µM],-1%[11 µM],0%[11.4 µM],0%[11.4 µM],.
COc1ccc(CC(=O)Nc2cccc(-c3nnc(-c4ccc(C)cc4)o3)c2)cc1OC,i,7.9µM*,-5%,-12%,3.2µM*,i
CCCCCCOC(=O)C(C#N)c1nc2ccccc2nc1N1CCN(CC)CC1 (stereo not given),1µM*,-2%,-9%,-29%,3%,>57
CN(C)Cc1ccccc1-c1nc(N(C)C)c2ccccc2n1,11%,-1%,-1%,19%,-12%[2.29 µM],.
COC(=O)c1cc(OC)c(OC)cc1NC(=O)C1CCC(=O)N1S(=O)(=O)c1ccc(C)cc1 (stereo not given),-3%,25µM*,-2%,7%,0%,?
N#CC1=C(N)N(c2ccccc2)C2=C(C(=O)CCC2)C1c1cccs1 (stereo not given),20µM*,?,-21%,?,-6%,>57
C=CCn1c(-c2cccs2)nc2nc3ccccc3nc21,20µM*,-23%,13%,9%,20µM*,.
O=C1CCCC/C1=C\Nc1ccc(O)cc1,-17%,-8%,-7%,20µM*,-3%,>11
Cc1ccccc1-c1ccc2ncnc(NCCN3CCOCC3)c2c1,2%,25µM*,-6%,18%,-13%[2.29 µM],.
O=C(Nc1nc2ccccc2[nH]1)c1ccc(F)cc1,-2%,-16%,-1%,4%,3.2µM*,3.1*
Cc1oc(/N=C/c2cccc3ccccc23)c(C#N)c1C,0.79µM*,?,-9%[11 µM],?,-5%,.
COc1ccccc1OCc1ccc(C(=O)Nc2ccncc2)o1,-7%,16µM*,-3%,-1%,-3%,>57
O=C(Cc1cccs1)Nc1ccccn1,-16%,1%,-7%,-4%,0%,>57
Cc1cc(=O)[nH]c2cc3oc4ccccc4c3cc12,36%[11.4 µM],7%[11.5 µM],-4%[11 µM],-5%[11.4 µM],1%[11.4 µM],.
CSc1snc(SCC(N)=O)c1C#N,3%,?,1%,-4%,7%,>57
O=C(Oc1oc(-c2ccco2)nc1C=Nc1ccccc1)c1ccco1,.,.,.,.,-7%[25.5 µM],>26
SMILES,Tau fil binding,ERK AVP inh,Hsp90 Hop PPI,15-hLO inh,Luciferase inh,PK Bst
CC(C)=NOC[C@@H](O)[C@@H]1O[C@@H]2OC(C)(C)O[C@@H]2[C@H]1O,.,2%[11.5 µM],.,5%[11.4 µM],1%[11.4 µM],.
CC(C)[C@@H](CC(=O)N[C@@H]1CCCC[C@H]1C(=O)N[C@H](CC(=O)N[C@@H](CCC(=O)O)CC(=O)O)Cc1c[nH]c2ccccc12)NC(=O)C[C@H](CO)NC(=O)[C@@H]1CCCC[C@H]1N,-3%,.,-6%,.,.,.
COc1ccc(-c2nc3cnc(N4CCOCC4)nc3n(Cc3cccs3)c2=O)cc1,86%,-28%,-7%,-6%,0%[11.4 µM],.
CCOC(=O)c1[nH]c(C)c(C(=O)c2cc(F)ccc2F)c1C,-1%,20µM*,-3%,-25%,-2%,>57
NC(=O)c1ccccc1NC(=O)CS(=O)(=O)Cc1ccccc1,16%,-22%,-6%,-9%,0%,3*
CCN(CC)CCOCCOC(=O)C1(c2ccccc2)CCCC1,?,6%,-3%,-25%,-3%,.
CN(Cc1ccco1)c1nc(-c2ccccc2Cl)nc2ccccc12,-2%,13%,8%,3%,-2%[2.29 µM],.
Nc1nc(=O)c2[nH]cnc2n1O,6%[11.4 µM],-15%[11.5 µM],-1%[11 µM],3%[11.4 µM],0%[11.4 µM],.
Cc1ccc2c(CC(=O)Nc3ccc(N4CCN(C)CC4)cc3C)coc2c1,4%,?,-14%,-14%,6.3µM*,i
Cc1ccccc1N=C1Nc2ccccc2CS1,9%,-5%,-2%,-1%,25µM*,.
c1ccc(-c2noc(-c3cccc4ccccc34)n2)nc1,26%,?,-7%,-2%,7.9µM*,9.6*
CCOC(=O)OCC1OC(c2ccccc2)C=CC1Oc1cccc(N(C)C)c1 (stereo not given),.,26%[11.5 µM],.,7%[11.4 µM],.,.
O=c1c(-c2cc(F)cc(F)c2)nc2cncnc2n1Cc1ccc(F)cc1,?,-12%,-11%,7.9µM*,1%[11.4 µM],.
CCC1(C)Nc2ccccc2C(=O)N1O (stereo not given),-6%,26%,-3%,2%,3%,>57
Cc1ccc(C(CC(=O)c2ccco2)SCCO)cc1 (stereo not given),8%,52%,-4%,4%,25µM*,.
CSc1ccc2c(c1)N(CCCN(C)C)c1ccccc1S2,3.2µM*,5%[11.5 µM],-8%[11 µM],-9%[11.4 µM],3%[11.4 µM],.
O=C(Nc1cccc(F)c1)N1CC[C@@]2(CCCN(C(=O)c3cnccn3)C2)C1,-4%,-2%,5%,1%,-1%[11.4 µM],.
O=C1COC(c2ccccc2O)=NN1CCCN1CCCC1,2%[11.4 µM],-15%[11.5 µM],2%[11 µM],4%[11.4 µM],3%[11.4 µM],.
CCc1ccc(NC(=O)c2cc(-c3ccco3)on2)cc1,16µM*,22%,-1%,-11%,?,>57
COc1ccc(N(CC(=O)O)N=O)cc1,-2%[11.4 µM],-9%[11.5 µM],-3%[11 µM],-9%[11.4 µM],-1%[11.4 µM],.
CCC(=O)/C=C/C1C(C)=CCCC1(C)C (stereo not given),-4%,12%,0%,25µM*,.,.
CC(=O)n1c2ccccc2c2c(C#N)c(N3CCCCC3)sc21,-24%,-4%,-2%,-10%,-1%,>57
